Records with an inconclusive call do not appear. Active and inactive are the calls of the source. The call rests on the fitted dose curve; in most records, active means well fitted curve in the direction sought with a large enough effect; inconclusive means small, poorly fitted or top-dose-only effect, or another doubt; inactive means no such curve, though single readings can be large; an effect the other way counts as inactive or inconclusive.
Legend:
[1] = molecular target: Aldehyde dehydrogenase, mitochondrial (Homo sapiens) (UniProt P05091); assay: qHTS for Inhibitors of the Aldehyde Dehydrogenase Family (ALDH2) Primary screen (AID 2061308); further: nearly all actives have a fitted effect of over 55% in size
[2] = molecular target: Retinaldehyde dehydrogenase 3 (Homo sapiens) (UniProt P47895); assay: qHTS for Inhibitors of the Aldehyde Dehydrogenase Family (ALDH1A3) Validation screen (AID 2061312); further: nearly all actives have a fitted effect of over 45% in size
[3] = molecular target: Retinaldehyde dehydrogenase 3 (Homo sapiens) (UniProt P47895); assay: qHTS for Inhibitors of the Aldehyde Dehydrogenase Family (ALDH1A3) Primary screen (AID 2061315)

Measured: Potency

C=CS(=O)(=O)NC1CCN(C(=O)CNc2cc(I)c(Cl)cc2OC)CC1
inactive: all assays above

CC(=O)OCC(=O)[C@@]1(O)[C@H](C)C[C@H]2[C@@H]3CCC4=CC(=O)C=C[C@]4(C)[C@@]3(F)[C@@H](O)C[C@@]21C
inactive: all assays above

CC(C)n1cnc2c(Nc3cccc(Cl)c3)nc(NCCO)nc21
inactive: all assays above

CN(C)CCN(Cc1ccccc1)C(=O)c1cc(-c2ccc(F)cc2)n2nc(C(C)(C)C)cc2n1
inactive: all assays above

CC(Oc1cc(-n2cnc3ccc(CN4CCN(C)CC4)cc32)sc1C(N)=O)c1ccccc1C(F)(F)F (stereo not drawn)
inactive: all assays above

CC(=O)OC12COC1CC(O)C1(C)C(=O)C(O)C3=C(C)C(OC(=O)C(O)C(NC(=O)OC(C)(C)C)c4ccccc4)CC(O)(C(OC(=O)c4ccccc4)C21)C3(C)C (stereo not drawn)
inactive: all assays above

Cc1ccc(O)cc1Nc1ccnc(Nc2cccc(C(N)=O)c2)n1
inactive: all assays above

Cc1ccccc1-c1cc(N2CCN(C)CC2)ncc1N(C)C(=O)C(C)(C)c1cc(C(F)(F)F)cc(C(F)(F)F)c1
inactive: all assays above

COc1c(Nc2ncc(Cl)c(N[C@H]3[C@@H](C(N)=O)[C@@H]4C=C[C@H]3C4)n2)ccc2c1CC[C@@H](N1CCOCC1)CC2
inactive: all assays above

CN(C)Cc1ccc(-c2cnn3c(-c4cccc(NC(=O)c5cccc(C(F)(F)F)c5)c4)ccnc23)cc1
inactive: all assays above

COc1cc2nc(N3CCC(N4CCCCC4)CC3)nc(NC3CCCCCC3)c2cc1OC
inactive: all assays above

CC(NC(=O)Cc1cc(F)cc(F)c1)C(=O)NC1C(=O)N(C)c2ccccc2-c2ccccc21 (stereo not drawn)
inactive: all assays above

CC(=O)Nc1cccc2c1c(Sc1ccc(Cl)cc1)c(C)n2CC(=O)O
inactive: all assays above

CCOC(=O)Nc1nc2ccccc2[nH]1
inactive: all assays above

CCc1cc2c(cc1CC)CC(NCC(O)c1ccc(O)c3[nH]c(=O)ccc13)C2 (stereo not drawn)
inactive: all assays above

CCc1ccccc1OC[C@@H](O)CN[C@H]1CCCc2ccccc21
inactive: all assays above

CN(C)C(CCOc1cccc2ccccc12)c1ccccc1 (stereo not drawn)
inactive: all assays above

NC(=O)N1CCC(CC(=O)N2CCC(C3c4ncc(Br)cc4CCc4cc(Cl)cc(Br)c43)CC2)CC1 (stereo not drawn)
inactive: all assays above

CC(C)[C@@](C)(O)[C@@H]1CN(c2nc(-c3[nH]nc4ncccc34)c(F)cc2Cl)CCN1
inactive: all assays above

COc1cc(N(C)CCN(C)C)c(N)cc1Nc1nccc(-c2cn(C)c3ccccc23)n1
inactive: all assays above

COc1cc2ncnc(N3CCC(Oc4cnc5ccccc5n4)C3)c2cc1OC (stereo not drawn)
inactive: all assays above

CC(=O)N1CCN([C@H]2CCN(C(=O)N(C)[C@H](C)c3cc(C(F)(F)F)cc(C(F)(F)F)c3)[C@@H](c3ccc(F)cc3C)C2)CC1
inactive: all assays above

Cc1ccc(C(=O)N(CCCN)C(c2oc3cc(Cl)ccc3c(=O)c2Cc2ccccc2)C(C)C)cc1 (stereo not drawn)
inactive: all assays above

CC(=O)c1c(OCCN2CCCCC2)c(OCCC(C)c2ccc(F)cc2)c2oc(C)nc2c1C (stereo not drawn)
inactive: all assays above

Cc1cn(C2C=CC(CO)O2)c(=O)[nH]c1=O (stereo not drawn)
inactive: all assays above

C=C[C@H]1CN2CC[C@H]1C[C@H]2[C@H](O)c1ccnc2ccc(OC)cc12
inactive: all assays above

Cc1nc2ccc(CN(C)c3ccc(C(=O)NC(CCC(=O)O)C(=O)O)s3)cc2c(=O)[nH]1 (stereo not drawn)
inactive: all assays above

COc1ccc2nc(-c3cc(OC)c(OC)c(OC)c3)cc(C(=O)NCC(=O)Nc3ccc(C(C)=O)cc3)c2c1
inactive: all assays above

CCCSc1nc(N[C@@H]2C[C@H]2c2ccc(F)c(F)c2)c2nnn([C@@H]3C[C@H](OCCO)[C@@H](O)[C@H]3O)c2n1
inactive: all assays above

CC[C@H](C)[C@H]1O[C@]2(CC[C@@H]1C)C[C@@H]1C[C@@H](C/C=C(\C)[C@@H](O[C@H]3C[C@H](OC)[C@@H](O[C@H]4C[C@H](OC)[C@@H](O)[C@H](C)O4)[C@H](C)O3)[C@@H](C)/C=C/C=C3\CO[C@@H]4[C@H](O)C(C)=C[C@@H](C(=O)O1)[C@]34O)O2
inactive: all assays above

CCN(Cc1ccccc1)C(=O)Cn1c(=O)n(C)c2cnc(-c3ccccc3)nc21
inactive: all assays above

CC[C@H]1OC(=O)[C@H](C)[C@@H](O[C@H]2C[C@@](C)(OC)[C@@H](O)[C@H](C)O2)[C@H](C)[C@@H](O[C@@H]2O[C@H](C)C[C@H](N(C)C)[C@H]2O)[C@](C)(O)C[C@@H](C)C(=O)[C@H](C)[C@H]2OC(=O)O[C@@]21C
inactive: all assays above

C[C@@H](CN1CCC(n2c(=O)[nH]c3cc(Cl)ccc32)CC1)NC(=O)c1ccc2ccccc2c1
inactive: all assays above

CCN(CC)CCN(Cc1ccc(-c2ccc(C(F)(F)F)cc2)cc1)C(=O)Cn1c(SCc2ccc(F)cc2)nc(=O)c2c1CCC2
inactive: all assays above

OC1CCC(Nc2ncc3nc(Nc4c(F)cc(F)cc4F)n([C@H]4CCOC4)c3n2)CC1 (stereo partly drawn)
inactive: all assays above

CC(=O)Nc1nc2c(Oc3cc(-c4ccc(C(F)(F)F)cc4)ncn3)cccc2s1
inactive: all assays above

— PubChem BioAssay (NCATS)
